Experimental data: PubChem BioAssay AID463212 (Sanford-Burnham Center for Chemical Genomics, 2010)
Screen size: about 330,000 compounds; about 4,400 (1.3%) were called active. Only a selection was taken, and actives are over-represented in it overall. A number with no mark means an inactive call.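 How the source made its calls: active means growth inhibition of the mutant yeast at or above 50%; inactive means the rest.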

Assay: growth inhibitors of tim23-1 mutant yeast, primary screen, luminescence, uHTS (AID 463212);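 further: temperature-sensitive mutant grown at 25 °C; plate controls were DMSO-treated mutant yeast for no effect and medium wells lacking yeast for full effect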
Details: S. cerevisiae tim23-1 growth, BacTiter-Glo luminescence, 24 h; at 20 µM; stronger effect = higher value

SMILES	inhibition
CC(=O)n1c(C=Nc2ccccc2)c(O)c2ccccc21	10.8%
CCc1ccc(Nc2n[n+](-c3ccccc3)c(-c3cccc(Cl)c3Cl)s2)cc1	36.3%
COC(=O)c1ccc(/C=C2/C(=O)Oc3ccccc32)cc1	34.3%
COc1ccc(C(C(=O)NCC2CCCO2)N(C(=O)Cn2nnc3ccccc32)c2ccc(NC(C)=O)cc2)cc1OC (stereo unspecified)	15.6%
O=S(=O)(NCCCc1ccccc1)c1ccc(Br)cc1	33.6%
Cc1ccc(-c2cccc([C@H]3[C@@H]4C=CC[C@@H](C)[C@@H]4C(=O)N3Cc3ccccc3)c2)cc1	36.6%
O=C1C=C(c2cccc(Cl)c2)C[C@@H](c2ccc(F)cc2)C1	35.1%
O=C1CSC(=S)N1c1ccc(O)cc1	11.4%
O=C(CN1CCC(NC(=O)C2CC2)CC1)Nc1ccccc1[N+](=O)[O-]	8.81%
COc1ccc(C2CC(c3ccc(C)cc3)Nc3ncnn32)cc1 (stereo unspecified)	27.1%
CC[N+](C)(CC)CCC[n+]1c(-c2ccccc2)c2cc(N)ccc2c2ccc(N)cc21	-96.2%
C#CCN1C(=O)C(O)(CC(=O)c2cc(OC)ccc2OC)c2ccccc21 (stereo unspecified)	30%
CCN(C(=O)c1cc([N+](=O)[O-])ccc1NCc1cccnc1)c1ccccc1	24.3%
O=C(c1ccccn1)c1ncc(C(F)(F)F)cc1Cl	3%
CC1CCCC(C)N1C(=O)CN1CCN(c2nc(-c3ccc(F)cc3)cs2)CC1 (stereo unspecified)	52.8% (active)
CCc1cccc(C)c1N1C(=O)CN(Cc2ccccc2)C1=S	46.7%
Clc1ccc(Nc2nc(-c3cccs3)cs2)nc1	70.7% (active)
Cc1cccc(N(C)C(=O)c2cc(S(=O)(=O)N3CCCCC3)c[nH]2)c1	23.4%
COc1ccc(-c2cc3ncccc3cn2)cc1	9.46%
O=C(N[C@H]1C/C=C\C(c2ccc(F)cc2)N(Cc2ccccc2)C(=O)C1)OCC1c2ccccc2-c2ccccc21 (stereo partly specified)	38.6%
Cc1cccc(NC(=O)c2ccc3ccccc3n2)n1	26.7%

SMILES	inhibition
COc1cc2c(C(=O)N(C)c3cc(Cl)ccc3OC)cn(C)c(=O)c2cc1OC	10%
Cc1ccc(/C(N)=N/OC(=O)COc2ccc(Cl)c(C)c2)cc1	24.2%
COc1ccc(C(=O)NC(=S)NC2CCCCC2)cc1	63.3% (active)
Oc1c(CN2CCN(c3ccc(F)cc3)CC2)cc(Cl)c2cccnc12	54.1% (active)
CCc1cc(=O)oc2c(C)c(OCC(=O)N3CC[C@@]4(O)CCCC[C@H]4C3)ccc12	2.55%
COc1ccc(CNS(=O)(=O)c2cc3c4c(c2)CCN4C(=O)CC3)cc1	9.82%
NC(=O)c1cc(-c2cccnc2)nc2ccc(Br)cc12	-4.37%
COc1cc(NS(=O)(=O)c2ccc3ccccc3c2)c2ncccc2c1	26.4%
Cc1cc(C)cc(C(=O)OCC(=O)NCCNC(=O)COC(=O)c2cc(C)cc(C)c2)c1	2.3%
N#CC(Cc1cc2ccccc2n1S(=O)(=O)c1ccccc1)OCc1ccccc1 (stereo unspecified)	30.3%
COc1ccc(CN(C)C(C)C(=O)NC2CCCc3ccccc32)cc1 (stereo unspecified)	24.3%
CCOC(=O)C1CSC(CC(=O)Nc2ccc(OCC)cc2)C(=O)N1 (stereo unspecified)	4.52%
COc1ccc(C(=O)O/N=C(\N)Cc2ccc(Cl)cc2Cl)cc1OC	60.3% (active)
NS(=O)(=O)c1ccc(NC(=S)NC(=O)c2cccc(Br)c2)cc1	28.3%
Cc1ccc(CNC(=O)Cn2cnc(S(=O)(=O)N3CCCCC3)c2)o1	-6.13%
CC(=O)Nc1ccc(S(=O)(=O)N2CCN(C(=O)c3ccccc3F)CC2)cc1	3.67%
Cc1ccc(S(=O)(=O)NC2CCCCCC2)cc1	51.4% (active)
CCCNC(=S)N1CCC(NC(=O)c2ccc(OC)cc2)CC1	-9.98%
Cc1ccc(S(=O)(=O)NCC(C)NS(C)(=O)=O)cc1 (stereo unspecified)	-7.63%
CNS(=O)(=O)c1cnccc1N1CCN(c2cccc(C)c2)CC1	0.287%
CC(=O)COc1ccc2c(-c3ccccc3)cc(=O)oc2c1	-1.93%

SMILES	inhibition
CCCc1c(C(=O)O)cnn1-c1ccc(Cl)cc1	13.8%
COc1ccc(C(=O)ON=C2c3ccccc3-c3ccccc32)cc1OC	0.197%
O=C(CSc1ncn[nH]1)NCc1ccc2c(c1)OCO2	-3.54%
COc1ccc(NC(=O)CSc2nc(NS(=O)(=O)c3ccc(C)cc3)cc(=O)[nH]2)cc1	2.94%
O=c1c2cc(Br)ccc2nc(-c2cccc(Cl)c2)n1O	65.8% (active)
CSc1ccc(S(=O)(=O)NC2CCCCC2)cc1	31.1%
O=C1C(=O)N(CCCO)C(c2ccccc2)/C1=C(\O)c1ccc(Br)cc1 (stereo unspecified)	6.61%
COc1ccc(CCNC(=O)C2CCCN(Cc3nc(-c4cccc(Cl)c4)oc3C)C2)cc1OC (stereo unspecified)	7.77%
O=C(Oc1cccc(O)c1)C1CCCCC1	25.1%
Clc1ccc(-c2nnc(-c3ccccc3)nc2N2CCSCC2)cc1	45.4%
O=C(N/N=C/c1cccc(OCc2ccccc2)c1)c1ccc(Br)o1	47.5%
Cn1nc(C(F)(F)F)c2cc(NC(=O)OCC(C)(C)C)sc21	50.2% (active)
O=C(NOCc1ccccc1)c1cccc([N+](=O)[O-])c1	40.8%
CN(C)/N=C/c1cn(-c2ccccc2)nc1-c1cccnc1	50.3% (active)
O=C(Nc1ccccc1F)c1ccccc1-c1ccc(C(F)(F)F)cc1	16%
O=C1c2ccccc2S(=O)(=O)N1CC(O)Cn1c2ccccc2c2ccccc21 (stereo unspecified)	84.5% (active)
O=C(CNC(=O)OCc1ccccc1)Oc1cc2oc(=O)cc(-c3ccccc3)c2cc1Cl	54.3% (active)
CCN(CC)C(=O)CSc1nc2ccccc2n1CC(=O)N1CCN(c2ccccc2OC)CC1	12.6%
C[C@H]1CC[C@]2(O[C@@H](CCO)C[C@@H](O)[C@@H]2O)O1	23.4%
